From PubChem BioAssay
Records with an inconclusive call do not appear. The source made the active and inactive calls.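 How the source made its calls, unless noted: active means RAM network inhibition above 8.4% in each of two replicates, 3 SD over the compound average; inconclusive means above 8.4% inhibition in only one replicate; inactive means 8.4% inhibition or less in each replicate.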

What was measured:
[1] = reducers of endogenous Her2 protein level, primary screen, SKBR3 breast tumor cells, AlphaScreen, ATP viability (AID 461;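 active means Her2 level under about 52% in both replicate screens, with viability over 70% of control, limit read from the data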;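 on Her2 level: lower value means less Her2 protein in the cells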;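 on viability: percent of carrier control wells set as 100% viability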); conditions: 18-24 h, measured here: SKBR3 viability, ATP luminescence, at 10 µM
[2] = biological target: Receptor tyrosine-protein kinase erbB-2 (Homo sapiens) (UniProt P04626); experiment: as above; conditions: 18-24 h, at 10 µM, stronger effect = lower value
[3] = SK-BR-3 cell growth inhibitors, pilot screen, 24 h, human (AID 572;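 active means viability at or below 10% of carrier control in both of two separate runs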;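 further: compound exposure lasted between 18 and 24 h rather than exactly 24 h; 100% = carrier-treated control wells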); conditions: SK-BR-3 viability, CellTiter-Glo luminescence, at 10 µM, stronger effect = lower value
[4] = HUVEC growth inhibition – cell-based, human, primary screen (AID 575;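 active means viability at or below 30% in both replicate assays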;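 further: 100% = median of untreated cell wells with 0.1% DMSO on each plate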); conditions: HUVEC proliferation, CellTiter-Glo luminescence, 72 h; at 10 µM; stronger effect = lower value
[5] = growth inhibitors of H69AR lung tumor, primary screen, human, duplicate replicates (AID 580;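 active means viability at or under a set limit in both replicates, limit being median viability minus 3 SD, cut at about 48% in these data, passing the limit was not always enough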;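 further: 100% = mean luminescence of untreated wells and 0% = no signal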); conditions: H69AR lung tumor cells viability, ATP luminescence, 72 h; at 10 µM; stronger effect = lower value
[6] = reversal of MRP1-mediated doxorubicin resistance, pilot screen, H69AR cells, doxorubicin co-treatment (AID 601;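 active means viability loss from added drug above about 55%, and viability with drug at most 40%, in both replicates, limit read from the data, passing the limit was not always enough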); conditions: CellTiter-Glo, 72 h, at 10 µM; for differential viability (reversal): stronger effect = higher value
[7] = 384-well plate pilot, post-Golgi transport modulator project, inhibition of yeast transport mutant growth (AID 636; in the data active means inhibition above about 31%); conditions: absorbance 615 nm, about 18 h, stronger effect = higher value
[8] = growth suppression of yeast trafficking mutant, preliminary HTS, modulators of trafficking downstream of Golgi apparatus project, 1536-format plate, OD 615 nm (AID 637; in the data active means inhibition above about 30%); conditions: yeast transport mutant growth, absorbance 615 nm, 18 h; stronger effect = higher value
[9] = OD615 S. cerevisiae growth inhibition, permissive medium, pilot counter-assay, permissive growth control for S. cerevisiae lifespan shortening project (AID 705;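 active means growth inhibition above 25% in both replicates, a cutoff set 3 SD above the mean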); conditions: OD615, 24 h, at 10 µM, stronger effect = higher value
[10] = Restrictive medium S. cerevisiae growth inhibition, OD615, pilot screen of yeast lifespan reduction project, restrictive growth control (AID 706;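 active means growth inhibition above a set limit, 3 SD over mean compound inhibition, in both replicates, cut at about 43% in these data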;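 further: modified DeaD lifespan yeast strain shifted to restrictive glucose medium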); conditions: OD615, 48 h, at 10 µM, stronger effect = higher value
[11] = viability gain of MRP-1-high H69AR cells under doxorubicin, pilot screen, MRP-1 activator project, CellTiter-Glo, duplicate (AID 807;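 active means viability increase at or above a cutoff of the median across tested compounds plus 3 SD, cut at about 8.5% in these data, passing the limit was not always enough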;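 further: compound pretreatment 18-22 h then 72 h combined with doxorubicin; 0% = doxorubicin alone and 100% = vehicle without doxorubicin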); conditions: H69AR viability with doxorubicin, CellTiter-Glo luminescence; at 10 µM; stronger effect = higher value
[12] = growth suppression of beta-catenin knockout HCT116, pilot screen, human colon tumor cells (AID 823;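 active means cell viability at or below a set limit in both duplicate runs, the limit being the all-compound median minus 4 SD, cut at about 23% in these data, passing the limit was not always enough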;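 further: 0% = wells killed by 20 µM Hyamine and 100% = untreated DMSO cell wells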); conditions: CellTiter-Glo, 60 h, at 10 µM, stronger effect = lower value
[13] = growth suppression of PTEN-deleted HCT116, pilot screen, cell-based, HCT116 clonal line, CellTiter-Glo (AID 824;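 active means viability at or below 27.92% in each of two runs, the all-compound median minus 4 SD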;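 further: 0% = 20 µM Hyamine control and 100% = vehicle cell control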); conditions: 60 h, at 10 µM, stronger effect = lower value
[14] = inhibitors of the yeast RAM network, pilot screen, dse1pr::URA3 reporter, 5-FOA selection (AID 869;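 active means inhibition over a set limit, the all-compound mean plus 3 SD, in both replicate runs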;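 further: 0% = DMSO wells with no growth and 100% = 10 µM 1-NA-PP1 with full growth; RAM network block rescues cells from 5-FOA so hits raise OD615 growth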); conditions: S. cerevisiae dse1pr::URA3 5-FOA growth, OD615, 2 d; at 10 µM; stronger effect = higher value; strain carries analog-sensitive mutant Cbk1 kinase
[15] = RAM signaling pathway blockade in yeast – S. cerevisiae, Pdr1DBD-CYC8 efflux-inhibited sensitized strain, primary screen (AID 1298);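 further: 0% = DMSO untreated cells without growth and 100% = 10 µM 1-NA-PP1 full growth; higher means more yeast growth rescued from 5-FOA killing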; conditions: S. cerevisiae cbk1-as DSE1-URA3 strain, 5-FOA growth OD615, 2 d; at 50 µM; stronger effect = higher value
[16] = H69AR cells + 2 uM doxorubicin, measured here: viability with 2 uM doxorubicin, stronger effect = lower value
[17] = H69AR cells, compound alone cytotoxicity

Chain of Receptor tyrosine-protein kinase erbB-2 (Homo sapiens) (P04626 whole entry, looked up): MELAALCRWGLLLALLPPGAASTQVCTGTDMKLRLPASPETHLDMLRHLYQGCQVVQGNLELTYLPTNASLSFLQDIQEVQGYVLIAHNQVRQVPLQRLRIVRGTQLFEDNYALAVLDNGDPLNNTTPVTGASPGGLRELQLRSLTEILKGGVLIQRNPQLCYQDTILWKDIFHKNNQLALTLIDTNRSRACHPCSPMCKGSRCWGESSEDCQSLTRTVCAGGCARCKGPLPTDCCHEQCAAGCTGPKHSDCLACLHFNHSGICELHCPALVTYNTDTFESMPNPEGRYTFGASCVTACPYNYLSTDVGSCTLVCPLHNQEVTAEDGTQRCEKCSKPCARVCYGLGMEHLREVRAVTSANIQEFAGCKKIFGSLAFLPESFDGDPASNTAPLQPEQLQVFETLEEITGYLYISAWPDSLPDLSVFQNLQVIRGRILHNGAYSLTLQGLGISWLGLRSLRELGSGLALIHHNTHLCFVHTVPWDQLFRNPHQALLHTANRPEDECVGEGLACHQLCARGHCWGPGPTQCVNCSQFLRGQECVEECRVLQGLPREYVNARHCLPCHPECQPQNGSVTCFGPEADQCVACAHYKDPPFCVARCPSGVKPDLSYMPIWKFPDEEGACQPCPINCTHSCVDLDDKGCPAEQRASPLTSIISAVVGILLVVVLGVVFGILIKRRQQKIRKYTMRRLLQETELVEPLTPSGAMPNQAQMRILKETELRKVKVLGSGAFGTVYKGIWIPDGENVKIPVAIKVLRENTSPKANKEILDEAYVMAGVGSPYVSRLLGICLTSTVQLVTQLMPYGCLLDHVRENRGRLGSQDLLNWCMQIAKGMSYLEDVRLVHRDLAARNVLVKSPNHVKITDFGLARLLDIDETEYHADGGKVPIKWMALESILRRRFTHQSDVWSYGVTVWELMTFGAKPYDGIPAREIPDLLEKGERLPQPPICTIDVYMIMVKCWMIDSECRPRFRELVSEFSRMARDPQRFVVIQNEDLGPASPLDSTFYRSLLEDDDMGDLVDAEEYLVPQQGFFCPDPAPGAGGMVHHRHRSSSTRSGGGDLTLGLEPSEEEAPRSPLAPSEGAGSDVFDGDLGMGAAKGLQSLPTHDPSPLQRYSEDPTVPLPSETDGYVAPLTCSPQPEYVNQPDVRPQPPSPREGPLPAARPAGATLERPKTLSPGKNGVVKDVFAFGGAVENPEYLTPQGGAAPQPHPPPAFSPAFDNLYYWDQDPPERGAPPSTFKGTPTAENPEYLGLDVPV

| Compound | viability [1] | Her2 level [2] | viability [3] | viability [4] | viability [5] | differential viability (reversal) ([6]; H69AR cells + 2 uM doxorubicin) | viability [6, 16] | viability [6, 17] | inhibition [7] | inhibition [8] | growth inhibition [9] | growth inhibition [10] | viability increase [11] | viability [12] | viability [13] | inhibition [14] | RAM network inhibition [15] |
| --- | --- | --- | --- | --- | --- | --- | --- | --- | --- | --- | --- | --- | --- | --- | --- | --- | --- |
| COc1ccc(OC)c(C(=O)c2ccc(C(=O)O)cc2)c1 | 120% | 107% (inactive) | 120% (inactive) | 87.2% (inactive) | 103% (inactive) | 6.11% (inactive) | 96.5% | 103% | -3.73% (inactive) | 1.94% (inactive) | -10.1% (inactive) | -16.1% (inactive) | 0.88% (inactive) | 105% (inactive) | 103% (inactive) | 1.67% (inactive) | 0.12% (inactive) |
| CC(C)(C)SCCNC(=O)CN1C(=O)c2ccccc2S1(=O)=O | 97% | 92.5% (inactive) | 97% (inactive) | 101% (inactive) | 106% (inactive) | 8.94% (inactive) | 97.4% | 106% | -4.67% (inactive) | 0.82% (inactive) | -13% (inactive) | -6.21% (inactive) | -0.57% (inactive) | 103% (inactive) | 99.8% (inactive) | 1.42% (inactive) | 4.44% (inactive) |
| COc1cccc2cc(C(=O)N3CCN(c4ccc(C)cc4C)CC3)c(=O)oc12 | 116% | 110% (inactive) | 116% (inactive) | 93.7% (inactive) | 96.5% (inactive) | 7.98% (inactive) | 88.5% | 96.5% | -3.6% (inactive) | -6.67% (inactive) | -7.67% (inactive) | 5.05% (inactive) | -2.99% (inactive) | 85.3% (inactive) | 74.3% (inactive) | -0.005% (inactive) | 1.18% (inactive) |
| CC(C)NC(=O)c1ccc2c(c1)nnn2C | 94% | 84% (inactive) | 94% (inactive) | 87.6% (inactive) | 99.4% (inactive) | 0.56% (inactive) | 98.8% | 99.4% | -4.05% (inactive) | -4.92% (inactive) | -7.61% (inactive) | -12.3% (inactive) | 0.39% (inactive) | 106% (inactive) | 105% (inactive) | 2% (inactive) | 1.32% (inactive) |
| O=C(Nc1cccc(F)c1)C1C2C=CC3(CN(CCCN4CCOCC4)C(=O)C13)O2 (stereo not given) | 96% | 104% (inactive) | 96% (inactive) | 89.4% (inactive) | 103% (inactive) | 20.3% (inactive) | 83.1% | 103% | -2.27% (inactive) | -3.11% (inactive) | 1.12% (inactive) | 1.81% (inactive) | 0.8% (inactive) | 106% (inactive) | 106% (inactive) | 0.595% (inactive) | 2.03% (inactive) |
